Common to all, as to design: scale not given: direction of the effect not stated beside the values
Experiment [1] concerns the target Protein translocase subunit SecA (Escherichia coli (strain K12)) (UniProt P10408). In words: Assay to Identify E. coli SecA ATPase Inhibitors. The class given is functional. The conditions noted are these: 30 µM.
Experiment [2] addresses T1, Ubiquitin-activating enzyme e1, putative (Leishmania donovani (strain BPK282A1)) (UniProt E9BSI1).
T1 sequence (whole entry): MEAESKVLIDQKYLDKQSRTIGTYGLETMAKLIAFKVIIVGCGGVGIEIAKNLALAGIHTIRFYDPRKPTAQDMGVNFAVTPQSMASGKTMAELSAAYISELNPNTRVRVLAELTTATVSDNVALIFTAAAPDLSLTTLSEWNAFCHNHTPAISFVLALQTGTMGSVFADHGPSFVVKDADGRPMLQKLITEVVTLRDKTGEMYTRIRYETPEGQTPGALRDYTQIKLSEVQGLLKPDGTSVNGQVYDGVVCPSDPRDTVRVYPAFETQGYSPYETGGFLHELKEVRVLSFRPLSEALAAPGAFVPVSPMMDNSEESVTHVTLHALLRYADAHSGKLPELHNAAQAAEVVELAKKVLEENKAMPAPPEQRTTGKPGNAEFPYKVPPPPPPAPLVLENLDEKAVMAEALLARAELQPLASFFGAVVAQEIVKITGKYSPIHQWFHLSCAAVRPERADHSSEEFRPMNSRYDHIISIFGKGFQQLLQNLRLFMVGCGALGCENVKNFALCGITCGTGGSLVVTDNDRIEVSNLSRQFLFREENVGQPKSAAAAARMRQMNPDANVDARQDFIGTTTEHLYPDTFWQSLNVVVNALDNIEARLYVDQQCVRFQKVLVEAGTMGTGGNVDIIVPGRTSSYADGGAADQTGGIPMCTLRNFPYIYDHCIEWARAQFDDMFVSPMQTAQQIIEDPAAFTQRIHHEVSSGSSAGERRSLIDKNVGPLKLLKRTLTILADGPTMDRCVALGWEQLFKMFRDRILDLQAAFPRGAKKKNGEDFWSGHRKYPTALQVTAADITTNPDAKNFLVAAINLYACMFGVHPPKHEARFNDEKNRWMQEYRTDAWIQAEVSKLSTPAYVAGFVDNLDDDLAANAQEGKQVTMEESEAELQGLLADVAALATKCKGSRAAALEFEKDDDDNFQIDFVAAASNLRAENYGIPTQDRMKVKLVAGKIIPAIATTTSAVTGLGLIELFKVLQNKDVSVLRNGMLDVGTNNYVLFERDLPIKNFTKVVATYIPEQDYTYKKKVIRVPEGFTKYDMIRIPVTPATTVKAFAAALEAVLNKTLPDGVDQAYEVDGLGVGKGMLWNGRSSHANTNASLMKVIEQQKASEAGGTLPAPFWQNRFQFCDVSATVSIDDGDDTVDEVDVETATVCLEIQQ
In words: Leishmania donovani Ubiquitin Activating Enzyme (LdE1). It is filed as functional. The conditions noted are these: 30 µM.

Experiment [3] has as its target T2, Aspartate--tRNA(Asp/Asn) ligase (Mycobacterium tuberculosis (strain ATCC 25618 / H37Rv)) (UniProt P9WFW3). Further: in the data most compounds retested in dose-response had high values.
T2 sequence (whole entry): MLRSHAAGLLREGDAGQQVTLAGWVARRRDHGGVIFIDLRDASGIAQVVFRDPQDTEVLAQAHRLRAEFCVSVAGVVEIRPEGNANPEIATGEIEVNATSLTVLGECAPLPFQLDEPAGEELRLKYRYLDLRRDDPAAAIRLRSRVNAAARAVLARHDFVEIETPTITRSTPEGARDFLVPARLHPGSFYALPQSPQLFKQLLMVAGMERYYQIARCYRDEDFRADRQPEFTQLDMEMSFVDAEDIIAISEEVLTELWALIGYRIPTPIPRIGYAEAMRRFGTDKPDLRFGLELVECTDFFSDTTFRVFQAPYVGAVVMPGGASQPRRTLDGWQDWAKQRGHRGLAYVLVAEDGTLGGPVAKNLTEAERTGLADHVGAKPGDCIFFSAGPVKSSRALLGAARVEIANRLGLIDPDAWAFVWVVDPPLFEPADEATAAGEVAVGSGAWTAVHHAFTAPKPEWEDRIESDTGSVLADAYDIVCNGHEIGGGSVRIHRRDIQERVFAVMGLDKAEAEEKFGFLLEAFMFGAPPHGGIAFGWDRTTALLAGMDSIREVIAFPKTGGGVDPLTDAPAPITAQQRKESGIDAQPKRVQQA
The experiment in a line: Assay for Asp RNA synthetase-1 from Mycobacterium tuberculosis. It is filed as functional. The conditions noted are these: 30 µM.

Experiment [4] concerns the target Sialic acid-binding Ig-like lectin 9 (Homo sapiens) (UniProt Q9Y336). The experiment in a line: Hs-Siglec9 ALPHAscreen SOP 20170721. The conditions noted are these: 10 µM.
The test system of experiment [5] is Trypanosoma cruzi. In words: Trypanosoma cruzi phosphomannomutase and mannose-1-phosphate guanylyltransferase assay. The class given is functional. The conditions noted are these: 10 µM.
The target of experiment [6] is T3, Arginase-2, mitochondrial (Homo sapiens) (UniProt P78540).
T3 sequence (whole entry): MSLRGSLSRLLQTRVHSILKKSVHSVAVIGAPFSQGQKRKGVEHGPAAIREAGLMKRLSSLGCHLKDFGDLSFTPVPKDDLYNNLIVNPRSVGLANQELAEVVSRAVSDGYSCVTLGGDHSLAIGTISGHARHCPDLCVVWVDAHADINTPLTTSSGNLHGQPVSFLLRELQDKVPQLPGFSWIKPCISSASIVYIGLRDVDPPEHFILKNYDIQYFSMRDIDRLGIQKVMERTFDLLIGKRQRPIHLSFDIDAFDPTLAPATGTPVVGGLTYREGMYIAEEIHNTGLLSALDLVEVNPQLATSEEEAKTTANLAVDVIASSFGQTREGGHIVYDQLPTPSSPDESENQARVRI
In words: in vitro enzyme assay to detect the production of urea directly proportional to the activity of Arginase II. Further: in the data most compounds retested in dose-response had high values. The conditions noted are these: 33.3 µM. The class given is functional.

For experiment [7], the target named is T4, Proteasome subunit beta (Trypanosoma cruzi) (UniProt O96673).
T4 sequence (whole entry): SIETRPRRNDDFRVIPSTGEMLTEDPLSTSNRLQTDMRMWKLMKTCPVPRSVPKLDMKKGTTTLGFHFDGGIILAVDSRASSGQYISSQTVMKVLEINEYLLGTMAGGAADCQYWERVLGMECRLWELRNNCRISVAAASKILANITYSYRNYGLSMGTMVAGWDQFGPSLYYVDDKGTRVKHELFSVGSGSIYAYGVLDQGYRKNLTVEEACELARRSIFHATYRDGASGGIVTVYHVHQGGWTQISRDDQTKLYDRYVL
In words: Trypanosoma cruzi proteasome chymotrypsin-like activity (TcProtChymo) assay. Further: in the data most compounds retested in dose-response had high values. The conditions noted are these: 9.37 µM. It is filed as functional.

For experiment [8], the species on record is Homo sapiens. The experiment in a line: To identify inhibition of the IFN signalling (Jak-Stat) pathway via expression of an eGFP reporter gene under the control of an IFN-stimulated response element (ISRE) containing MxA promoter. It is filed as functional. The conditions noted are these: 30 µM. In general terms: A reporter such as luciferase makes a cellular process visible.

Experiment [9] deals with Shiga toxin 2 (Escherichia coli O157:H7) (UniProt P09385+P09386). In words: E. coli 0.157:H7 Shiga Toxin SOP - stx2 screening assay. The class given is functional. The conditions noted are these: 30 µM.
Experiment [10] concerns the target T5, Tyrosyl-tRNA synthetase, putative (Trypanosoma cruzi (strain CL Brener)) (UniProt Q4DSP6).
T5 sequence (whole entry): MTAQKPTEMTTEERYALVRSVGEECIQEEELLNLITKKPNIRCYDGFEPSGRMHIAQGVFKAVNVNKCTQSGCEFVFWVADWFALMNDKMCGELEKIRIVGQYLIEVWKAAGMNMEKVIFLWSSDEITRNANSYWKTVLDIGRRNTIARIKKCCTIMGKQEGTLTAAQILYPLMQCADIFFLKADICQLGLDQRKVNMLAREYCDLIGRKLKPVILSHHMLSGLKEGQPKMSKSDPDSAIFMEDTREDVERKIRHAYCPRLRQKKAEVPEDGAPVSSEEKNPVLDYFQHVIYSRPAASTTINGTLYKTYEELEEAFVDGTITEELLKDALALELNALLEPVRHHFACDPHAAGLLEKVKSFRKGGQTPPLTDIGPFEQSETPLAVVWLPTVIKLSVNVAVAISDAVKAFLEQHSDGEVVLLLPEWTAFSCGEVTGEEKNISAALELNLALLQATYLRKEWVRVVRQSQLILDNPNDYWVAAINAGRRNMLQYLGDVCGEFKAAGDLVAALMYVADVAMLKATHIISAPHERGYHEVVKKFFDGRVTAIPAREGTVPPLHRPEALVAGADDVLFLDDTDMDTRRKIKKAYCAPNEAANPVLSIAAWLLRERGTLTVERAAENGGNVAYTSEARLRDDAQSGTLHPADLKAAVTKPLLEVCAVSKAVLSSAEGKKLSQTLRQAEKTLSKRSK
In words: Trypanosoma cruzi tyrosyl tRNA synthetase (TcYRS) _High Tyrosine SOP. Further: in the data most compounds retested in dose-response had high values. The conditions noted are these: 30 µM. The class given is functional.

Experiment [11] addresses T5, Tyrosyl-tRNA synthetase, putative (Trypanosoma cruzi (strain CL Brener)). The experiment in a line: Trypanosoma cruzi tyrosyl tRNA synthetase (TcYRS) SOP. The class given is functional. The conditions noted are these: 30 µM.
Experiment [12] deals with Chromo domain-containing protein 1 (Saccharomyces cerevisiae (strain ATCC 204508 / S288c) (Baker's yeast)) (UniProt P32657). The experiment in a line: ScCHD-1 Enzyme Inhibition Assay. Further: in the data most compounds retested in dose-response had high values. The class given is functional. The conditions noted are these: 30 µM.
The target in experiment [13] is AMP-activated protein kinase, AMPK (Homo sapiens) (UniProt P54646+O43741+P54619+Q9UGJ0+Q9Y478+Q13131+Q9UGI9). The experiment in a line: AMP-dependent Kinase enzyme assay. An in vitro enzyme assay that detects ADP turnover that is directly proportional to AMPK activity. This uses naive AMPK that is activated during the assay with MK-8722. It is filed as functional. The conditions noted are these: 30 µM.

For part of these data: Potency and affinity values are given separately.

Chromo domain-containing protein 1 (Saccharomyces cerevisiae (strain ATCC 204508 / S288c) (Baker's yeast)), sequence (P32657 whole entry, the tested form may be a part): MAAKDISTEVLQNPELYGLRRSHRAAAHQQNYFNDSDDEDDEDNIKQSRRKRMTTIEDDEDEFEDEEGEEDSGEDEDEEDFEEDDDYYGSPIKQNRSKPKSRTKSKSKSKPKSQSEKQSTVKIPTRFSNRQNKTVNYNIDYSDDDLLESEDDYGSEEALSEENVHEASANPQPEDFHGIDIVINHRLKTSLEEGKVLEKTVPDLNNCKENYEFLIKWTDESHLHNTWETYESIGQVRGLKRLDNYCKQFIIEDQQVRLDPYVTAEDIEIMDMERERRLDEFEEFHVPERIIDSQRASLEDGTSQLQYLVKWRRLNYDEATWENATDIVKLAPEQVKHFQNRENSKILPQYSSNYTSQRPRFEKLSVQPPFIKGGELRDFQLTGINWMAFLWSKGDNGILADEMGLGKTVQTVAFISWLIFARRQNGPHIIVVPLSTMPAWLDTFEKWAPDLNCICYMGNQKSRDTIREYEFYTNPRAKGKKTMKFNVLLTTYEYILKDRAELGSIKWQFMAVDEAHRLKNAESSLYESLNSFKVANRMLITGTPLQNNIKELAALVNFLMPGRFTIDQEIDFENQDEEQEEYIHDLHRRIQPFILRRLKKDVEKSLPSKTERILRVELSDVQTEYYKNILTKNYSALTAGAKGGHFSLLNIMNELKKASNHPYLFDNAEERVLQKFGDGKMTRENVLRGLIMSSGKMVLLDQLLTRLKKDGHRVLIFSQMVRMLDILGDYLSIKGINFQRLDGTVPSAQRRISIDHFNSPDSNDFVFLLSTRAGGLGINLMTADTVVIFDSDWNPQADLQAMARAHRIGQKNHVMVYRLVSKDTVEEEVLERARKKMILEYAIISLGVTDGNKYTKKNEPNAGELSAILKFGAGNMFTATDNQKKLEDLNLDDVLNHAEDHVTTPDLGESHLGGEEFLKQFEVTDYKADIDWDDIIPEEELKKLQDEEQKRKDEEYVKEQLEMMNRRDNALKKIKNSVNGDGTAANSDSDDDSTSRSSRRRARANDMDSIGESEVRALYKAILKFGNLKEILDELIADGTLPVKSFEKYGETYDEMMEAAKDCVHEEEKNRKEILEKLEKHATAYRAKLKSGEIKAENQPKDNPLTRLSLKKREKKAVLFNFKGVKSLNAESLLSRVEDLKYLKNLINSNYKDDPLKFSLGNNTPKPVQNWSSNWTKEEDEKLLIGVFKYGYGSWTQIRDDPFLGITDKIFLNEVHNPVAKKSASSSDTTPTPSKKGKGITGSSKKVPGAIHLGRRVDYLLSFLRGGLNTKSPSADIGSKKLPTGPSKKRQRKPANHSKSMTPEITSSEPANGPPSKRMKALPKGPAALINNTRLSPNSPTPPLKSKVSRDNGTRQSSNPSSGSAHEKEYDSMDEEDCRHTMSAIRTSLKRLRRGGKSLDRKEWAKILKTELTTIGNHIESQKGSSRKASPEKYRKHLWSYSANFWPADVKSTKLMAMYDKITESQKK
Protein translocase subunit SecA (Escherichia coli (strain K12)), sequence (P10408 whole entry): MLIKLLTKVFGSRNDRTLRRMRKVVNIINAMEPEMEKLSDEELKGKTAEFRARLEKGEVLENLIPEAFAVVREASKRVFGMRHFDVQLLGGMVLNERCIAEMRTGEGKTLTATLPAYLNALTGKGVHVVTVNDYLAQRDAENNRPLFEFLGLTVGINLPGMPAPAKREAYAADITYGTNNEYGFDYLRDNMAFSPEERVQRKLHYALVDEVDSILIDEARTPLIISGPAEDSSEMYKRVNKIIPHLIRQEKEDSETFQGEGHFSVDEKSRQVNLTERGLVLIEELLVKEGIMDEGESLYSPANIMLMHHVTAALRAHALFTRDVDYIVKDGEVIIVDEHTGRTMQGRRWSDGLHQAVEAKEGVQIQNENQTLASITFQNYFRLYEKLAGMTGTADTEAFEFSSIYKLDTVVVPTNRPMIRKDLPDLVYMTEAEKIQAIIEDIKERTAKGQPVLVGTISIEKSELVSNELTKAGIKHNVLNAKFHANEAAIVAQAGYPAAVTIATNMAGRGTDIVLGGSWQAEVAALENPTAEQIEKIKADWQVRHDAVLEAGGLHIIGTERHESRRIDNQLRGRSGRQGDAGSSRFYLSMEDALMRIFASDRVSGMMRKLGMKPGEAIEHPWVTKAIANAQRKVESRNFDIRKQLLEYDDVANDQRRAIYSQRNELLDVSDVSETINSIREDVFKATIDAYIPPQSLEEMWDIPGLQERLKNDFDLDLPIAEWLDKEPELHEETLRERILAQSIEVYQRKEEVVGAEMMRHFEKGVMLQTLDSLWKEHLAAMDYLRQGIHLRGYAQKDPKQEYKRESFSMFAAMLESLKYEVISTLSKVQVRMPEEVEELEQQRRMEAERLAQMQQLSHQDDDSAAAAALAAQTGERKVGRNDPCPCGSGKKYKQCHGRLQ
Sialic acid-binding Ig-like lectin 9 (Homo sapiens), sequence (Q9Y336 whole entry): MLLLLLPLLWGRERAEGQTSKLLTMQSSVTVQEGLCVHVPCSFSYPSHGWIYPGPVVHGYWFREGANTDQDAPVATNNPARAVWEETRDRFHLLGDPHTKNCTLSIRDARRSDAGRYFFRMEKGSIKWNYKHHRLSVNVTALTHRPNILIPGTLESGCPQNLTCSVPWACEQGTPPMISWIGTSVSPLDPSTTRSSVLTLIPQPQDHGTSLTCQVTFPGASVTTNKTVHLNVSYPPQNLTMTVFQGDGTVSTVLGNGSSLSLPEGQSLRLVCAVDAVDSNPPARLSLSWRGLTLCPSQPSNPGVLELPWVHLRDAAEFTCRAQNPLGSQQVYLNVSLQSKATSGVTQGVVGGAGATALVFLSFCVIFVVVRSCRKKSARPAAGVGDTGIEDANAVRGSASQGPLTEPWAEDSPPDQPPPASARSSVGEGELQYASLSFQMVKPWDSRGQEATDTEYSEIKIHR

In the case of `O=C1CC[C@H]2[C@H](CCN2Cc2ccccn2)N1CC1CCOCC1`, the Percent Effect in experiment [1] is -3.55%; in experiment [2] it was 9.09%; in experiment [3], -4.23%; in experiment [4], -1.65%; in [5] it was -5.63%; in experiment [6], 2.74%. For the same molecule, the Percent Effect in experiment [7] was 3.35%; in experiment [8], 8.69%; in experiment [9] it was -14%; in experiment [10], -0.966%; in [11], 2.5%; in experiment [12] it was -0.494%.
As to `CNCCc1nc2cc(Cl)ccc2[nH]1`, the Percent Effect is -7.19% in experiment [1]; 0% in experiment [2]; 0.126% in experiment [3]; 1.26% in experiment [13]; -5.75% in [4]; -7.11% in experiment [5]. Further, the Percent Effect was -3.65% in experiment [6]; 5.58% in experiment [7]; 5.87% in experiment [8]; -4.92% in experiment [10]; -6.17% in experiment [11]; 0.639% in [12].
On to `COCCN1C[C@H]2[C@@H](C1)N(C(=O)COc1ccccc1)CC[C@H]2OC`, for which the Percent Effect in experiment [1] was -3.67%; in [2] it was 3.9%; in experiment [3], -1.3%; in [4], 0.149%; in experiment [5], 5.36%; in [6], -4.45%. Besides, the Percent Effect in experiment [7] is 19.7%; in experiment [8] it was -1.44%; in experiment [9], -14.5%; in experiment [10] it was 5.79%; in experiment [11] it was 15.4%; in experiment [12], 36.6%.
Consider `O=C(Cc1c(F)cccc1F)N1CCN(CC(=O)N2CCCC2)CC1`, for which the Percent Effect in experiment [1] was -1.5%; in experiment [2] it was -1.3%; in experiment [3] it was -5.83%; in [4] it was -2.19%; in experiment [5], -0.938%; in experiment [6], 4.57%. Further, the Percent Effect in experiment [7] was 22.1%; in experiment [8] it was 12.9%; in experiment [9], 16.1%; in experiment [10], 4.83%; in experiment [11] it was 10%; in [12] it was -6.7%.
Take `Cc1cccc(CN2CC[C@H]3[C@H]2CCN3Cc2cnn(C)c2)n1`: the Percent Effect in [1] is -6.02%; in experiment [2], 3.9%; in [3] it was -3.89%; in experiment [4], 2.88%; in experiment [5] it was 0.75%; in [6], -0.457%. Moreover, the Percent Effect is -2.15% in [7]; 34% in experiment [8]; -8.6% in [9]; -1.93% in experiment [10]; -10% in [11]; 1.01% in experiment [12].

The values are drawn from ChEMBL document CHEMBL3988442, “University of Dundee, Small-Polar-MMV Screening Library” (2021).
